TEAD-YAP block – TEAD-YAP interaction inhibition, primary screen, TEAD-YAP interaction inhibitor project, luminescence, HEK-TIYL cells; TEAD-Gal4/YAP UAS-luciferase luminescence; inhibition, % at 9.12 µM; 1.4% of 640,000 active; AID 1259422, 2018; in the data active = inhibition above about 32%
GPR151 ag – activators of human GPR151, primary screen, cell-based, PathHunter beta-arrestin, luminescence; G-protein coupled receptor 151 (Homo sapiens), Q8TDV0; PathHunter beta-arrestin GPR151 cells; activation, % at 11.2 µM; 1% of 650,000 active; in the data active = activation above about 4.9%
FBW7 activator – FBW7 E3 ligase activators, primary screen, biochemical, AlphaScreen, human. F-box/WD repeat-containing protein 7 (Homo sapiens), Q969H0. AlphaScreen FBW7–phospho-cyclin E peptide binding, activator screen. normalized activity (activation), % at 26.1 µM. 0.13% of 650,000 active; in the data active = normalized activity above about 1.9%;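 note: purified mutant Fbw7 with reduced substrate affinity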
MITF primary – MITF inhibitors, primary screen, biochemical, AlphaScreen, human; Microphthalmia-associated transcription factor (Homo sapiens), O75030; 0.91% of 650,000 active; inhibition, % at 2.6 µM; AlphaScreen MITF homodimerization, bead proximity signal; in the data active = inhibition above about 50%
MITF inh conf – MITF inhibitors, retest of hits, confirmation, biochemical, AlphaScreen, triplicate. shares compounds with MITF primary. AID 1259372, 2018. inhibition, % at 2.6 µM. AlphaScreen MITF homodimerization, biotin/His-MITF beads. 16% of 4,700 active;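 active = inhibition above a cutoff derived from the DMSO control wells, cut at about 28% in these data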;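 note: inhibitors lower the bead chemiluminescence by keeping MITF from dimerizing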
AS interf DR – AlphaScreen optical interference compounds, dose response, counter-screen, biochemical, HTS | IC50, µM | shares compounds with MITF primary | 6% of 480 active | AlphaScreen optical interference counterscreen, cell-free | AID 1259373, 2018; call rule not given here
AS interf ctr – AlphaScreen optical interference compounds, counter-screen for MITF inhibitor project, biochemical, triplicate; shares compounds with MITF primary; LysRS AlphaScreen counterscreen, signal interference; inhibition, % at 2.6 µM; 7.6% of 4,700 active; AID 1259376, 2018;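 active = inhibition above a cutoff derived from the DMSO control wells, cut at about 30% in these data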
Large screens that a line does not name were inactive (follow-up assays come after a bar, where shown). A selection: hits, their analogues and other compounds. The true share with any hit is near 3.4%.

COc1ccccc1-n1nc(C(=O)N2CC(C)CC(C)C2)c2ccccc2c1=O (configuration not stated)	none
Clc1cccc(CN2CCN(CC3CC4C=CC3C4)CC2)c1 (configuration not stated)	MITF primary 74 | MITF inh conf inactive | AS interf ctr inactive
COc1ccc(/C=C2\C=C(c3ccccc3)N(c3ccccc3)C2=O)cc1	none
NC(=O)NC(=O)COC(=O)c1c2c(nc3ccccc13)/C(=C\c1ccco1)CCC2	MITF primary 61 | MITF inh conf 79 | AS interf DR inactive | AS interf ctr inactive
O=C(CN1CCN(Cc2nc(-c3ccccc3)cs2)CC1)NCc1ccco1	none
COc1ccc(CCNC(=O)CSc2nc3ccc([N+](=O)[O-])cc3s2)cc1OC	none
Cc1ccccc1-n1c(C)cc(/C=N/NC(=O)CN2CCOCC2)c1C	none
CCN1C(=O)/C(=C/c2ccco2)S/C1=N/S(=O)(=O)c1ccc(C)cc1	MITF primary 52.9 | MITF inh conf inactive | AS interf ctr inactive
COc1cc(CN2CCN(Cc3cccnc3)CC2)cc(OC)c1O	MITF primary 66 | MITF inh conf inactive | AS interf ctr inactive
O=C(NC[C@@H]1CCCN(C(=O)c2ccccn2)C1)c1ccco1	none
CN(C)CCOCCOc1ccccc1-c1ccccc1	MITF primary 87 | MITF inh conf 41 | AS interf DR inactive | AS interf ctr inactive
CC1(c2cc(C(F)(F)F)n3nc(C(=O)N4CCC(c5ccncc5)CC4)cc3n2)CC1	MITF primary 55.9 | MITF inh conf inactive | AS interf ctr inactive
Cc1cccc(CN2CCN(CC3CC4C=CC3C4)CC2)c1 (configuration not stated)	MITF primary 57 | MITF inh conf inactive | AS interf ctr inactive
CC1=NN(c2ccccc2)C(=O)C1C(=O)c1ccccc1 (configuration not stated)	none
O=C1CN(C(=O)COC(=O)c2c3c(nc4ccccc24)CCC3)c2ccccc2N1	MITF primary 71.8 | MITF inh conf inactive | AS interf ctr inactive
COc1cccc(/C(C)=N\NC(=O)c2ccoc2C)c1	none
CCCCCC(=O)CC[C@@H]1[C@@H](C/C=C\CCCC(=O)O)[C@@H](O)C[C@@H]1O	MITF primary 56 (no result: TEAD-YAP block, FBW7 activator) | MITF inh conf inactive | AS interf ctr inactive
Cn1nnc(-c2ccc(Nc3nccc(-c4ccc5nc(C6CC6)[nH]c(=O)c5c4)n3)cc2)n1	MITF primary 63 | MITF inh conf 39 | AS interf DR inactive | AS interf ctr inactive
COc1ccc(-n2cccc2/C=C2\NC(=O)N(CC(=O)Nc3ccccc3)C2=O)cc1	none
CC(O)CNCCCOc1ccc(Cl)cc1C(C)(C)C (configuration not stated)	MITF primary 52 | MITF inh conf inactive | AS interf ctr 57
CCN(CC)CCNc1nc(-c2ccccc2F)nc2ccccc12	none
CCOc1ccccc1CN1CCCC(C(=O)N2CCCCCC2)C1 (configuration not stated)	MITF primary 70 | MITF inh conf inactive | AS interf ctr inactive
COc1ccc(OC)c(CN2CCN(CC3CC=CCC3)CC2)c1 (configuration not stated)	MITF primary 54 | MITF inh conf inactive | AS interf ctr inactive
O=C1OC(c2cccc(Cl)c2)=N/C1=C\c1cccc(Cl)c1	none
S=C(NCc1ccco1)N1CCN(Cc2ccc3c(c2)OCO3)CC1	MITF primary 80 | MITF inh conf inactive | AS interf ctr inactive
O=C(CNCC1CCCO1)Nc1ccccc1N1CCCCC1 (configuration not stated)	MITF primary 60 | MITF inh conf inactive | AS interf ctr inactive
Cc1cc(Cl)ccc1NCC(=O)N/N=C/c1cc([N+](=O)[O-])ccc1O	none
